# Results as given in PubChem BioAssay (EPA / NIEHS).
# Results filed as inconclusive are left out. Activity calls are given as the source filed them. Rule for the calls, unless noted: active = hit-call score of the fitted dose curve at least 0.9, where 1 is the maximum; inconclusive = response in the unintended direction; inactive = score below 0.9.
# Tests used:
# [1] = read-out: ABC Transporter (ABCB1), ABCB1 (gene 5243); assay: CLD_ABCB1_24hr: CellzDirect (CLD) Gene Expression Assay for ABC Transporter (ABCB1) at 24 hours (AID 2283684)
# Method in brief: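 Primary human hepatocytes, two donor preparations, dosed daily with fresh solutions; vehicle 0.2% DMSO; harvested at 24 h. ABCB1 mRNA measured by quantitative nuclease protection assay (chemiluminescence); morphology-based cytotoxicity annotated.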
# [2] = read-out: Cytochrome P450 2B6 (Homo sapiens) (UniProt P20813); assay: CLD_CYP2B6_24hr: CellzDirect (CLD) Gene Expression Assay for xenobiotic metabolism (CYP2B6) at 24 hours (AID 2283686)
# Method in brief: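 Primary human hepatocytes dosed daily for two days with fresh solutions, harvested at 24 hours; mRNA induction quantified by qNPA chemiluminescence, gain of signal vs 0.2% DMSO vehicle. Cytotoxicity annotated from phase-contrast morphology.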
# [3] = CLD_ACTIN_6hr: CellzDirect (CLD) Gene Expression Assay for Baseline Control (Actin) at 6 hours (AID 2283676);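 note: active means increased actin mRNA relative to DMSO vehicle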
# Method in brief: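 Primary human hepatocytes dosed with fresh chemical solutions (vehicle 0.2% DMSO), harvested at 6 h. Actin mRNA quantified by quantitative nuclease protection assay with chemiluminescent read-out, as background control relative to DMSO.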
# [4] = read-out: Cytochrome P450 3A4 (Homo sapiens) (UniProt P08684); assay: CLD_CYP3A4_6hr: CellzDirect (CLD) Gene Expression Assay for xenobiotic metabolism (CYP3A4) at 6 hours (AID 2283680)
# Method in brief: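 Primary human hepatocytes (two donor preparations) dosed; CYP3A4 mRNA harvested at 6 h and quantified by qNPA chemiluminescence. Gain of signal fitted against 0.2% DMSO vehicle; cytotoxicity flagged by phase-contrast morphology.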
# [5] = read-out: xenobiotic metabolism (CYP1A2), CYP1A2 (gene 1544); assay: CLD_CYP1A2_24hr: CellzDirect (CLD) Gene Expression Assay for xenobiotic metabolism (CYP1A2) at 24 hours (AID 2283683)
# Method in brief: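 Primary human hepatocytes from two donor preparations dosed daily with multiple concentrations of chemical, 0.2% DMSO vehicle. CYP1A2 mRNA at 24 h quantified by qNPA chemiluminescence; gain of signal analyzed relative to DMSO. Cytotoxicity flagged by phase-contrast morphology.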
# [6] = read-out: HMG-CoA synthase (HMGCS2), HMGCS2 (gene 3158); assay: CLD_HMGCS2_24hr: CellzDirect (CLD) Gene Expression Assay for HMG-CoA synthase (HMGCS2) at 24 hours (AID 2283691)
# Method in brief: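 Primary human hepatocytes from two donor preparations, dosed daily with fresh solutions; vehicle 0.2% DMSO, 24 h harvest. HMGCS2 mRNA quantified by qNPA with S1 nuclease digestion and chemiluminescence; gain fitted versus DMSO, cytotoxicity annotated by morphology.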
# [7] = read-out: Cytochrome P450 2B6 (Homo sapiens) (UniProt P20813); assay: CLD_CYP2B6_6hr: CellzDirect (CLD) Gene Expression Assay for xenobiotic metabolism (CYP2B6) at 6 hours (AID 2283677);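 note: actives raise CYP2B6 transcript above DMSO baseline so AC50 marks an inducer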
# Method in brief: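 Primary human hepatocytes dosed with chemicals at multiple concentrations, vehicle 0.2% DMSO; CYP2B6 mRNA induction measured 6 h after dosing by quantitative nuclease protection assay with chemiluminescence, gain of signal fitted relative to DMSO.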
# [8] = read-out: Cytochrome P450 2C19 (Homo sapiens) (UniProt P33261); assay: CLD_CYP2C19_6hr: CellzDirect (CLD) Gene Expression Assay for xenobiotic metabolism (CYP2C19) at 6 hours (AID 2283678)
# Method in brief: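 Primary human hepatocytes from two donor preparations were dosed daily, with 0.2% DMSO as vehicle, and harvested 6 h after dosing. CYP2C19 mRNA induction was measured by qNPA chemiluminescence and fitted as gain of signal against DMSO.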
# [9] = CCTE_Padilla_ZF_144hpf_TERATOSCORE: (Legacy) CCTE's 144 Hour Post-fertilization zebrafish Assay Teratoscore, Padilla Lab (AID 2283679; active = hit-call score of the fitted dose curve at least 0.9, where 1 is the maximum; inactive = score below 0.9;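 for AC50: zebrafish embryos with chorions exposed by immersion from 6-8 hpf to 5 dpf with daily renewal; teratogenicity score from eye scoring of death hatching and malformations at 144 hpf; higher score means more developmental defects relative to DMSO baseline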)
# Method in brief: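 Larvae scored by eye at 144 hpf for death, hatching and malformations after a day in clean Hanks'. Before that, daily-renewed exposure at 80 uM (0.4% DMSO, 26C) from roughly 6-8 hpf through 5 dpf, 4 embryos per chemical.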
# [10] = read-out: Glyceraldehyde-3-phosphate dehydrogenase (Homo sapiens) (UniProt P04406); assay: CLD_GAPDH_24hr: CellzDirect (CLD) Gene Expression Assay for Baseline Control (Glyceraldehyde 3-phosphate dehydrogenase) at 24 hours (AID 2283692)
# Method in brief: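 Primary human hepatocytes (two donor preparations) dosed daily for two days, 0.2% DMSO vehicle; GAPDH mRNA measured at 24 h by qNPA chemiluminescence as a background control, gain-of-signal fitted against DMSO.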
# Sequence of Cytochrome P450 3A4 (Homo sapiens) (P08684 whole entry, looked up): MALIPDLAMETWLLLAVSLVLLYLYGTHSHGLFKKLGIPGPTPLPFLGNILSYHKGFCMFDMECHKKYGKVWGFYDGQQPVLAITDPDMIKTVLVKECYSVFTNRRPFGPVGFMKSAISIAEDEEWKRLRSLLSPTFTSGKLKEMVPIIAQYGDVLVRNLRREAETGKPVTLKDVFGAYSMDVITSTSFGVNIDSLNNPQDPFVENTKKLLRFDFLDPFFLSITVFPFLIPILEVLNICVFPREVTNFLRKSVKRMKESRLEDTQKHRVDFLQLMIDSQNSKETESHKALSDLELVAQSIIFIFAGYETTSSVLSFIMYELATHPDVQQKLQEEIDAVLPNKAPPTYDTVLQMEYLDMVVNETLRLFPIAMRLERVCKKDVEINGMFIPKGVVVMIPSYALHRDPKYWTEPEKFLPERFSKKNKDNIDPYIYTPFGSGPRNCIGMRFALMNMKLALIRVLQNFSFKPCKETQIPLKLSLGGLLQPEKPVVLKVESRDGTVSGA
# Sequence of Glyceraldehyde-3-phosphate dehydrogenase (Homo sapiens) (P04406 whole entry, looked up): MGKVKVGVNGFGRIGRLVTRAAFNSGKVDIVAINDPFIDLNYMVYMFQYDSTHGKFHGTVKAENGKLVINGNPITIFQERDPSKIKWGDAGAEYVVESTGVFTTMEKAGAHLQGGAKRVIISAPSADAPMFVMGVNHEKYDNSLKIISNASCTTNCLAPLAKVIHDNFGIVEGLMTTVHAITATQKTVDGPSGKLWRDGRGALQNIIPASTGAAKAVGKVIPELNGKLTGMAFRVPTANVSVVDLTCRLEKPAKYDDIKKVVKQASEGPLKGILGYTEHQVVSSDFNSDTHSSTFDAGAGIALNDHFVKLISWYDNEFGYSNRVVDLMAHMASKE
# Sequence of Cytochrome P450 2C19 (Homo sapiens) (P33261 whole entry, looked up): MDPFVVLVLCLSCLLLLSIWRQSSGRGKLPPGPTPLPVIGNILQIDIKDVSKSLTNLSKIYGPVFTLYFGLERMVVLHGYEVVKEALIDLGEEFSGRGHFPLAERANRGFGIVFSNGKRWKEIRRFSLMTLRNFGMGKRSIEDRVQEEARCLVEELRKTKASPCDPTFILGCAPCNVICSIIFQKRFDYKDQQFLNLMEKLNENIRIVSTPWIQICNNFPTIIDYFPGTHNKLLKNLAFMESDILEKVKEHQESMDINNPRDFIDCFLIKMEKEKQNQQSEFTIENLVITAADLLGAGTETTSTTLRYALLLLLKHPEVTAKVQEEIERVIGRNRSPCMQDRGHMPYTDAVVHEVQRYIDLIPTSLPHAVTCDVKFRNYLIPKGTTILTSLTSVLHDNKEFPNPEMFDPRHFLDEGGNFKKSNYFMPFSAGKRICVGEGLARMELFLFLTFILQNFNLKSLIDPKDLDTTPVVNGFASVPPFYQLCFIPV
compound,measurement,setting,value
CNC(=O)Oc1cccc(N=CN(C)C)c1,outcome,[1],inactive
Cc1cc(C)nc(NC(=O)NS(=O)(=O)c2ccccc2C(=O)OC2COC2)n1,outcome,[1],inactive
CC(C)(C)C(O)C(Oc1ccc(Cl)cc1)n1cncn1 (stereo not drawn),AC50,[2],2.51 µM (active)
CNC(=O)CSP(=S)(OC)OC,outcome,[2],inactive
O=C(O)CCCOc1ccc(Cl)cc1Cl,outcome,[3],inactive
same,outcome,[4],inactive
same,outcome,[5],inactive
same,outcome,[6],inactive
O=[N+]([O-])c1c(Cl)c(Cl)c(Cl)c(Cl)c1Cl,AC50,[7],20 µM (active)
same,outcome,[5],inactive
C[C@H]1[C@H](c2ccc(Cl)cc2)SC(=O)N1C(=O)NC1CCCCC1,outcome,[3],inactive
same,AC50,[4],1.9 µM (active)
same,AC50,[5],5.84 µM (active)
COc1nn(CSP(=S)(OC)OC)c(=O)s1,outcome,[8],inactive
same,AC50,[9],18.2 µM (active)
same,outcome,[4],inactive
same,AC50,[5],3.12 µM (active)
CCC(C)(NC(=O)c1cc(Cl)c(C)c(Cl)c1)C(=O)CCl (stereo not drawn),outcome,[3],inactive
same,outcome,[4],inactive
same,outcome,[5],inactive
same,outcome,[1],inactive
same,outcome,[10],inactive
COc1cc(OC)nc(NC(=O)NS(=O)(=O)c2cc(NC=O)ccc2C(=O)N(C)C)n1,outcome,[3],inactive
same,outcome,[5],inactive
same,outcome,[1],inactive
same,outcome,[6],inactive
same,outcome,[10],inactive
COC(=O)c1ccccc1S(=O)(=O)NC(=O)N(C)c1nc(C)nc(OC)n1,outcome,[7],inactive
same,outcome,[8],inactive
same,outcome,[4],inactive
same,outcome,[5],inactive
O=[N+]([O-])/N=C1\NCCN1Cc1ccc(Cl)nc1,outcome,[8],inactive
same,outcome,[9],inactive
same,outcome,[1],inactive
same,outcome,[2],inactive
same,outcome,[6],inactive
same,outcome,[10],inactive
CCCN(CCC)c1c([N+](=O)[O-])cc(C(F)(F)F)cc1[N+](=O)[O-],outcome,[3],inactive
same,outcome,[4],inactive
same,AC50,[5],5.03 µM (active)
same,AC50,[2],2.06 µM (active)
COP(=S)(OC)Oc1ccc([N+](=O)[O-])cc1,outcome,[4],inactive
same,AC50,[5],2.07 µM (active)
CCOc1nc(NC)nc(NC(=O)NS(=O)(=O)c2ccccc2C(=O)OC)n1,outcome,[4],inactive
same,AC50,[5],7.74 µM (active)
same,outcome,[10],inactive
CC(C)N(C(=O)COc1nnc(C(F)(F)F)s1)c1ccc(F)cc1,outcome,[5],inactive
same,outcome,[10],inactive
N#Cc1c(Cl)c(Cl)c(Cl)c(C#N)c1Cl,outcome,[8],inactive
same,outcome,[2],inactive
same,outcome,[6],inactive
same,outcome,[10],inactive
COP(=S)(OC)Oc1ccc(SC)c(C)c1,outcome,[4],inactive
same,AC50,[5],9.72 µM (active)
CC1(C)C(C=C(Cl)Cl)C1C(=O)OC(C#N)c1ccc(F)c(Oc2ccccc2)c1 (stereo not drawn),outcome,[8],inactive
same,AC50,[9],0.345 µM (active)
same,outcome,[4],inactive
same,outcome,[5],inactive
CC(C)OC(=O)Nc1cccc(Cl)c1,outcome,[3],inactive
same,AC50,[4],12.2 µM (active)
same,AC50,[5],2.34 µM (active)
COP(=O)(OC)OC=C(Cl)Cl,outcome,[3],inactive
same,outcome,[4],inactive
same,outcome,[5],inactive
same,outcome,[6],inactive
same,outcome,[10],inactive
O=C1c2ccccc2C(=O)N1SC(Cl)(Cl)Cl,outcome,[8],inactive
same,outcome,[1],inactive
same,outcome,[10],inactive
CN1CSC(=S)N(C)C1,outcome,[8],inactive
same,AC50,[9],0.196 µM (active)
same,outcome,[5],inactive
same,outcome,[10],inactive
CNC(=O)/C=C(\C)OP(=O)(OC)OC,outcome,[5],inactive
Cc1[nH]c(=O)n(C(C)(C)C)c(=O)c1Cl,outcome,[8],inactive
same,outcome,[4],inactive
same,AC50,[5],20 µM (active)
same,outcome,[10],inactive
CC[C@H](C)[C@H]1O[C@]2(C=C[C@@H]1C)C[C@@H]1C[C@@H](C/C=C(\C)[C@@H](O[C@H]3C[C@H](OC)[C@@H](O[C@H]4C[C@H](OC)[C@@H](O)[C@H](C)O4)[C@H](C)O3)[C@@H](C)/C=C/C=C3\CO[C@@H]4[C@H](O)C(C)=C[C@@H](C(=O)O1)[C@]34O)O2 (tested in a mixture with another compound),outcome,[3],inactive
same,outcome,[4],inactive
same,outcome,[5],inactive
CCC(C)Nc1c([N+](=O)[O-])cc(C(C)(C)C)cc1[N+](=O)[O-] (stereo not drawn),outcome,[8],inactive
same,AC50,[4],1.2 µM (active)
same,AC50,[5],3.05 µM (active)
CCS(=O)(=O)c1cccnc1S(=O)(=O)NC(=O)Nc1nc(OC)cc(OC)n1,outcome,[8],inactive
same,outcome,[4],inactive
same,outcome,[5],inactive
same,outcome,[6],inactive
O=C(Nc1ccccc1)Nc1cnns1,outcome,[3],inactive
same,outcome,[4],inactive
same,AC50,[5],6.13 µM (active)
same,outcome,[10],inactive
Oc1cc(Cl)ccc1Oc1ccc(Cl)cc1Cl,outcome,[5],inactive
same,outcome,[6],inactive
same,outcome,[10],inactive
CCc1ccc(C(=O)NN(C(=O)c2cc(C)cc(C)c2)C(C)(C)C)cc1,outcome,[9],inactive
same,AC50,[4],0.708 µM (active)
same,AC50,[5],20 µM (active)
